20 compounds from PubChem BioAssay (NCATS) can be followed below.

Structures are written as SMILES. Inconclusive results are not listed. Activity calls are given as the source filed them. The call rests on the fitted dose curve; in most records, active means well fitted curve in the direction sought with a large enough effect; inconclusive means small, poorly fitted or top-dose-only effect, or another doubt; inactive means no such curve, though single readings can be large; an effect the other way counts as inactive or inconclusive.

Test [1] can be described thus: Quantitative High-Throughput drug screen in 47 multiple myeloma cell lines against the NCATS MIPE library collection: KMM1_JCRB cell viability assay (AID 1918960). Further: nearly all actives have a fitted effect of over 30% in size.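 On viability (% of DMSO): 100% = DMSO-treated cells and 0% = medium-only wells.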 Put shortly:
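ATP readout (CellTiter-Glo), 48 h drug incubation, 37 °C/5% CO2, 500 cells per well; normalisation to DMSO (100%) and media-only (0%) controls.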

A short description of test [2]: Quantitative High-Throughput drug screen in 47 multiple myeloma cell lines against the NCATS MIPE library collection: Karpas417_ECACC cell viability assay (AID 1918961). The conditions noted are these: Karpas417 myeloma viability, CellTiter-Glo ATP luminescence, 48 h; viability (% of DMSO): at 45.8 µM (top of the series) unless noted. The method, boiled down:
(§1)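 Myeloma cell lines, 500 cells per well, exposed to MIPE 4.0 library compounds for 48 h at 37C, 5% CO2. Viability from ATP by CellTiter-Glo luminescence; normalised to DMSO (100%) and media-only (0%) wells.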
Background: In ATP-based viability assays light output follows the ATP content of the culture.

Test [3] in a line: Quantitative High-Throughput drug screen in 47 multiple myeloma cell lines against the NCATS MIPE library collection: JIM3_ECACC cell viability assay (AID 1918963; further: nearly all actives have a fitted effect of over 35% in size). The method, boiled down: as §1
Test [4] in a line: Quantitative High-Throughput drug screen in 47 multiple myeloma cell lines against the NCATS MIPE library collection: JIM1_ECACC cell viability assay (AID 1918964). The method, boiled down: (§2)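 Approved and investigational drugs from MIPE 4.0 were added by pin tool to 500 cells per well. After 48 hours at 37C, ATP-based CellTiter-Glo luminescence indicated remaining viability.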

Test [5] in a line: Quantitative High-Throughput drug screen in 47 multiple myeloma cell lines against the NCATS MIPE library collection: INA6_PLB cell viability assay (AID 1918965; further: nearly all actives have a fitted effect of over 55% in size). The method, boiled down: as §1
A short description of test [6]: Quantitative High-Throughput drug screen in 47 multiple myeloma cell lines against the NCATS MIPE library collection: Karpas25_ECACC cell viability assay (AID 1918968; further: nearly all actives have a fitted effect of over 35% in size). The method, boiled down:
as §2

A short description of test [7]: Quantitative High-Throughput drug screen in 47 multiple myeloma cell lines against the NCATS MIPE library collection: KMS27_JCRB cell viability assay (AID 1918970). Further: nearly all actives have a fitted effect of over 30% in size. The method, boiled down:
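Each line is seeded at 500 cells per well and treated with library compounds for 48 hours under 37 °C, 5% CO2. CellTiter-Glo is then added for 5 min at room temperature before median relative luminescence is recorded.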

Test [8] in a line: Quantitative High-Throughput drug screen in 47 multiple myeloma cell lines against the NCATS MIPE library collection: JJN3_DSMZ cell viability assay (AID 1918966; further: nearly all actives have a fitted effect of over 50% in size). The method, boiled down: as §2
The nature of test [9]: Quantitative High-Throughput drug screen in 47 multiple myeloma cell lines against the NCATS MIPE library collection: H1112_PLB cell viability assay (AID 1918967; further: nearly all actives have a fitted effect of over 30% in size). The method, boiled down:
as §2

Test [10] in a line: Quantitative High-Throughput drug screen in 47 multiple myeloma cell lines against the NCATS MIPE library collection: KHM11_PLB cell viability assay (AID 1918962). Further: nearly all actives have a fitted effect of over 35% in size. The method, boiled down: as §1
Potency means the concentration at half of the fitted maximal effect.

For the compound `CCc1cncnc1N1CCN(Cc2nc3ccc(C(F)(F)F)cc3[nH]2)CC1`, the Potency in test [1] is 2.64 µM (active); in test [3], 20.9 µM (active); in [5], 10.5 µM (active); in test [6] it was 5.26 µM (active); in test [7] it was 7.43 µM (active). In addition, the Potency result in test [2] and in test [4] was “inactive” in each case.

As to `Oc1cccc(-c2nc(N3CCOCC3)c3oc4ncccc4c3n2)c1`, the Potency in test [1] was 0.0136 µM (active); in [3], 0.0762 µM (active); in test [4], 0.0121 µM (active); in test [8], 0.108 µM (active); in [9], 9.59 µM (active); in test [6], 0.054 µM (active). Besides, the viability (% of DMSO) in test [2] is 2.23% [at 92.2 µM] (active).

As to `COc1ccc([C@@H]2CC(=O)c3c(O)cc(O[C@@H]4O[C@H](CO[C@@H]5O[C@@H](C)[C@H](O)[C@@H](O)[C@@H]5O)[C@@H](O)[C@H](O)[C@@H]4O)cc3O2)cc1O`, the Potency entry in [1], in test [2], in test [10], in [3], in [4] and in test [9] was “inactive” in each case. The Potency result in test [6] and in test [7] was “inactive” throughout.

As for `Cc1c(CCOc2ccc(C(=O)O)cc2)c2cc(Cl)ccc2n1C(c1ccccc1)c1ccccc1`, the Potency entry in [1], in [2], in test [10], in test [3], in test [4] and in [5] was “inactive” throughout. In addition, in test [9], the Potency entry is “inactive”. Also, the Potency in [6] is 20.9 µM (active).

As to `N[C@@H]1CONC1=O`, the Potency entry in [1], in test [2], in test [3], in test [4], in test [5] and in test [8] was “inactive” each time. The Potency entry in test [9], in test [6] and in [7] was “inactive” in each case.

For the compound `Cc1cc(C=c2sc3nc4ccccc4n3c2=O)c(C)n1-c1ccccc1`, the Potency result in test [1], in test [3], in test [4], in test [9], in [6] and in test [7] was “inactive” in each case. Besides, the figures for the Potency in test [10] and in test [8] were 0.833 µM (active) and 4.18 µM (active), respectively.

Turning to `O=C1CCC(N2C(=O)c3ccccc3C2=O)C(=O)N1` (centres undefined), the Potency result in [1], in [10], in [3], in test [4], in test [5] and in test [9] was “inactive” in each case. The Potency entry in [6] and in [7] was “inactive” throughout.

As to `CN(C)c1ccc(Nc2nc(N)n(C(=O)c3c(F)cccc3F)n2)cc1`, the Potency is 11.8 µM (active) in test [1]; 1.66 µM (active) in test [2]; 20.9 µM (active) in test [10]; 16.6 µM (active) in [3]; 18.7 µM (active) in [4]; 1.87 µM (active) in [5]. The Potency in test [8] is 20.9 µM (active); in test [6], 26.4 µM (active).

On to `CCC(C)(C)C(=O)O[C@H]1C[C@@H](C)C=C2C=C[C@H](C)[C@H](CC[C@@H]3C[C@@H](O)CC(=O)O3)[C@H]21`, for which the Potency in test [1] is 26.4 µM (active); in test [10], 13.2 µM (active); in test [3] it was 14.8 µM (active); in [4] it was 7.43 µM (active); in test [5], 14.8 µM (active); in test [9], 18.7 µM (active). Further, the Potency in test [6] was 18.7 µM (active).

As to `O=NN(CCCl)C(=O)NCCCl`, the Potency result in [1], in test [10], in [3], in [4], in [9] and in test [6] was “inactive” each time. In addition, the Potency entry in [7] is “inactive”. Moreover, the Potency in test [8] is 0.148 µM (active).

With `S=C(NCc1ccc2c(c1)OCO2)N1CCN(c2ncnc3c2oc2ccccc23)CC1`, the Potency is 1.36 µM (active) in [1]; 4.29 µM (active) in test [2]; 0.855 µM (active) in test [10]; 5.4 µM (active) in [3]; 0.605 µM (active) in [9]; 0.303 µM (active) in [6].

`Cc1[nH]c(=O)c(C#N)cc1-c1ccc2nccn2c1`: the Potency result in [1], in test [10], in test [3], in [4], in [8] and in test [9] was “inactive” each time. The Potency result in [6] was “inactive”.

As for `CCN(CC)CCCC(C)Nc1ccnc2cc(Cl)ccc12` (centres undefined), the Potency result in test [1], in [3], in test [4], in test [8] and in [9] was “inactive” in each case. Also, the Potency in test [2] was 0.0526 µM (active).

In the case of `O=C1[C@H](Cc2ccc(O)cc2)N2C(=O)CCN(C(=O)NCc3ccccc3)[C@H]2CN1Cc1cccc2ccccc12`, the Potency result in test [1] and in [2] was “inactive” each time. For the same compound, the Potency in test [10] is 2.96 µM (active); in test [8], 7.43 µM (active); in test [6], 14.8 µM (active).

For `O=C(NOC[C@H](O)CO)c1ccc(F)c(F)c1Nc1ccc(I)cc1F`, the Potency in test [1] is 0.0187 µM (active); in [2], 0.0469 µM (active); in [10] it was 0.0132 µM (active); in [3] it was 0.166 µM (active); in test [4], 1.66 µM (active); in [5], 0.0332 µM (active). Further, the Potency is 0.0148 µM (active) in test [9] and 0.0105 µM (active) in [7].

In the case of `O=C(O)[C@@H](c1ccc(OCc2ccc3ccccc3n2)cc1)C1CCCC1`, the Potency result in [1], in [10], in [3], in test [5], in test [9] and in test [6] was “inactive” throughout. Besides, the Potency result in test [7] is “inactive”.

`CN1CCN(CCCN2c3ccccc3Sc3ccc(C(F)(F)F)cc32)CC1`: the Potency entry in test [1] and in [4] was “inactive” each time. For the same compound, in [2], the viability (% of DMSO) is 113% (active). The Potency in test [10] is 10.5 µM (active); in test [3], 8.33 µM (active); in test [5], 9.35 µM (active); in [9] it was 7.43 µM (active); in test [6], 4.18 µM (active).

For the compound `CO[C@@H]1[C@H](N(C)C(=O)c2ccccc2)C[C@H]2O[C@]1(C)n1c3ccccc3c3c4c(c5c6ccccc6n2c5c31)C(=O)NC4`, the Potency in test [1] was 2.35 µM (active); in test [2] it was 0.469 µM (active); in test [5], 0.132 µM (active); in [8] it was 4.18 µM (active); in test [6], 2.35 µM (active).

`COCC(=O)NCC=Cc1ccc2ncnc(Nc3ccc(Oc4ccc(C)nc4)c(C)c3)c2c1`: the Potency in [1] is 8.33 µM (active); in test [2], 10.5 µM (active); in test [3] it was 16.6 µM (active); in test [4] it was 16.6 µM (active); in test [5] it was 10.5 µM (active); in test [8] it was 23.5 µM (active). In addition, the Potency in [6] was 6.62 µM (active).

Consider `COc1ccc(-c2ccc3c(N4CCOCC4)nc(N4C[C@@H](C)O[C@@H](C)C4)nc3n2)cc1CO`, for which the Potency in [1] was 0.209 µM (active); in test [2], 0.148 µM (active); in [10], 0.0935 µM (active); in [4], 0.0332 µM (active); in [8], 1.87 µM (active); in test [6], 0.743 µM (active). Besides, the Potency in [7] is 0.187 µM (active).
